Test results from PubChem BioAssay AID624202 (National Center for Advancing Translational Sciences (NCATS), 2012).
About 4,000 (1.1%) of roughly 380,000 compounds were called active. Where a call stands in place of a potency, no number is given. Inconclusive results (about 3%) are left out. The call rests on the fitted dose curve; in most records, active means well fitted activation curve with a large enough effect; inconclusive means small, poorly fitted or top-dose-only effect; inactive means no such curve, though single readings can be large or run the other way. The sample as a whole holds a higher share of actives than the screen did.

experiment: qHTS Assay to Identify Small Molecule Activators of BRCA1 Expression; settings: MCF7-BRCA1-FFLuc reporter, luminescence, 48 h; series mostly up to 46.1 µM; further: nearly all actives have a fitted effect of over 80% in size
Method in brief: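 Using MCF7 cells harboring a BRCA1 firefly luciferase reporter, plated 2 h before compound pinning, the screen measured luminescence after 48 h incubation. Responses were normalized to DMSO and 10 microM genistein, then fitted for concentration-effect.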
Potency means the concentration at half of the fitted maximal effect.

SMILES | Potency
CCN1CCN(c2ccc(/C=C/c3ccnc4ccccc34)cc2)CC1 | inactive
CN(C(=O)CSc1nc2ccccc2n1Cc1ccccc1C#N)c1ccccc1 | inactive
CCOC(=O)C1CCCN(CC(=O)Nc2cc(C)c3c(=O)oc4ccccc4c3n2)C1 (stereo not given) | inactive
O=C(Nc1ccc([N+](=O)[O-])cc1)C1CC12CCC2 (stereo not given) | inactive
CCOc1ccc(C(=O)CCC(=O)NC2=NCCS2)cc1 | inactive
CCCCC(=O)Nc1ccc2c(c1)OCCO2 | 7.08 µM (active)
CCCN(CCC)S(=O)(=O)c1ccc(C(=O)Nc2sc3c(c2C(=O)OC)CCN(CC)C3)cc1 | inactive
CCc1ccc(NC(=O)Nc2ccncc2)cc1 | 10 µM (active)
COc1ccc(CCNC(=O)CCc2c(C)nc3c(c(C)nn3-c3ccc(C)c(C)c3)c2C)c(OC)c1OC | inactive
O=C1c2ccccc2C(=O)N1c1ccc(S(=O)(=O)N2CCOCC2)c2ccccc12 | inactive
CCCCC(CC)CNC(=O)C1CCN(S(=O)(=O)c2cccc3nsnc23)CC1 (stereo not given) | inactive
CNC(=O)c1sc(Nc2ccc(OCc3ccccc3)cc2)nc1C | inactive
O=C(Nc1ccc([N+](=O)[O-])cc1)OCCc1ccccn1 | 2.82 µM (active)
Cc1cc(C)cc(NC(=O)NC2CCCCCCC2)c1 | inactive
CCN=C1S/C(=C\c2cc(Br)ccc2OCC(=O)OCC)C(=O)N1CC | inactive
COc1ccc(/C=C/c2ccccn2)cc1OC | inactive
CCOC(=O)Cc1ccc(NC(=O)Nc2c[nH]c(=O)[nH]c2=O)cc1 | inactive
Cc1cc(C)c2nc(NC(=O)C3CCCO3)sc2c1 (stereo not given) | 15.8 µM (active)
O=C(NCc1csc(-c2cccs2)n1)C1CC1 | 11.2 µM (active)
O=C(COC(=O)c1ccco1)Nc1ccc(Cl)cn1 | inactive
Cc1csc(NCC(=O)c2c[nH]c3ccccc23)n1 | inactive
NC1=NC(c2cc(F)cc(F)c2)n2c(nc3ccccc32)N1 (stereo not given) | inactive
Cc1cccc(C)c1NC(=O)CNC(=O)Cc1ccc(Br)cc1 | inactive
CN(c1ccc(C(=O)N2CCc3ccccc3C2)cc1)S(C)(=O)=O | inactive
COc1cc(CN(C(=O)c2ccccc2Br)c2ccccn2)cc(OC)c1OC | inactive
CC(C)(C)NC(=O)CSc1nc(-c2ccc(F)cc2)cc(C(F)(F)F)n1 | inactive
Cn1c(=O)cc(OCC(=O)N2CCN(c3ccccc3)CC2)c2ccccc21 | inactive

SMILES | Potency
N#Cc1ccc[n+](CC(=O)c2ccc(O)c(O)c2)c1 | inactive
CCOc1ccc(NC(=O)c2ccc(NC(=O)COC(=O)c3ccc(NC(=O)CC#N)cc3)cc2)cc1 | 2.82 µM (active)
Cc1ccc(S(=O)(=O)n2nc(-c3ccc(Cl)cc3)nc2NCc2ccccc2)cc1 | inactive
Cc1ccc(CSc2nnc(-c3cnccn3)n2C)cc1 | inactive
COCCN(C(=O)C(C)C)c1nnc(-c2ccc(C(C)(C)C)cc2)s1 | inactive
COCc1nc2ccccc2n1Cc1ccccc1Br | inactive
Fc1cc(F)c2nc(N3CCOCC3)sc2c1 | 12.6 µM (active)
COc1cccc(Nc2nc(N)c([N+](=O)[O-])c(NCc3ccco3)n2)c1 | inactive
Nc1ncnc2nnsc12 | inactive
O=C(OCc1cc(=O)n2nc(C3CC3)sc2n1)c1ccccc1Cl | inactive
COc1cc(Cl)c(C)cc1NC(=O)CN1CCCCCC1 | inactive
CCn1cc(C(=O)N2CCN(c3cc(C)ccc3C)CC2)c(=O)c2cc(S(=O)(=O)N(C)C3CCCCC3)ccc21 | inactive
Cc1nc(N2CCOCC2)sc1C(=O)NN | inactive
O=C1N(Cc2ccccc2)c2ccc(Cl)cc2C1(O)c1c[nH]c2ccccc12 (stereo not given) | inactive
O=C(Nc1ccc([N+](=O)[O-])cc1)c1cnn2c1NC(=C1CC1)C=C2C(F)F | inactive
O=C(Nc1cc(-c2nc3ccccc3o2)ccc1Cl)c1cc([N+](=O)[O-])ccc1N1CCOCC1 | inactive
CCCN(C(=O)Cn1cc(S(=O)(=O)N2CCN(c3ccccc3F)CC2)c2ccccc2c1=O)c1cccc(C)c1 | inactive
O=C(CNC(=O)c1ccco1)NNC(=O)c1ccc(Br)cc1 | inactive
CC(C)C[C@H](NC(=O)NCCc1ccc(Cl)cc1)C(=O)O | inactive
COc1ccc(Nc2ncc(C(=O)N3CCN(c4ccccc4OC)CC3)c3ccccc23)cc1 | inactive
O=C(CSc1nc2ccccc2o1)N1CCN(c2ccccc2)CC1 | inactive
S=C(c1ccc(-c2ccccc2)o1)N1CCCCC1 | 3.98 µM (active)
S=C(Nc1ccc(Br)cc1)NC1CCN(Cc2ccccc2)CC1 | inactive
COc1ccc(CN(Cc2ccccc2)C(=O)c2ccc(O)cc2)cc1COc1ccc(NC(C)=O)cc1 | inactive
COc1cc(OC)c(N(C)C(=O)c2cc3c(=O)oc4ccccc4c3s2)cc1Cl | inactive
OC(Cc1ccc2ccccc2n1)c1ccc(Cl)c(Cl)c1 (stereo not given) | inactive
COc1ccc(-c2nc3nc(C)cc(C)n3c2Nc2c(C)cccc2C)cc1 | inactive

SMILES | Potency
CC(=O)Nc1cccc(/C(C)=N/NC(=O)c2c(-c3ccccc3Cl)noc2C)c1 | inactive
CCn1c(SCC(=O)Nc2sc(C)c(C)c2C#N)nnc1C1CC1 | inactive
CCOc1ccc(OCC)c(NC(=O)c2c(C)nn(-c3ccccc3)c2-n2cccc2)c1 | inactive
CC(C)C(=O)Nc1nnc(Sc2ccc(N(C)C)cc2)s1 | inactive
CN(C(=N)N)c1ccc(/C=C2\C=Cc3ccccc32)cc1 | inactive
CNCCCOc1cc2nc(N3CCCN(C)CC3)nc(NC3CCN(C)CC3)c2cc1OC | inactive
O=C(CCCCn1c(=O)c2ccccc2n(CC(=O)Nc2cccc(C(F)(F)F)c2)c1=O)NCc1ccc2c(c1)OCO2 | inactive
Cc1ccc(-n2c(C)cc(/C=C(\C#N)C(=O)NCC3CCCO3)c2C)cc1 (stereo not given) | 2.51 µM (active)
CCc1ccc(CNCc2c(C(=O)O)n(Cc3ccc(F)cc3Cl)c3cc(OC)ccc23)cc1 | inactive
COc1cc(CN2CCC(C(N)=O)CC2)ccc1OCc1ccccc1 | 11.2 µM (active)
CSc1ccc(CNC(=O)c2ccc(NC(=O)C3=CSCCO3)cc2)cc1 | inactive
O=C(CSc1ccccc1)Nc1nnc(/C=C/c2ccccc2)s1 | inactive
CCCCCn1c(=O)[nH]c2cc(C(=O)NCCN(C)CCCC)ccc2c1=O | inactive
Cc1ccsc1/C=C1\SC(N2CCOCC2)=NC1=O | 11.2 µM (active)
Cc1ccc2nc(-c3cccc(Br)c3)cc(C(=O)Nn3cnnc3)c2c1 | 10 µM (active)
Cc1ccccc1NC(=O)Cn1c(=O)n(CCc2ccccc2)c(=O)c2ccccc21 | inactive
Cc1nc2c(-c3ccccc3)c(C)nn2c(C)c1CCC(=O)NCCc1ccccc1 | inactive
CC(Oc1ccc(Cl)cc1)C(=O)OCC(=O)Nc1ncc(Cl)cc1Cl (stereo not given) | inactive
S=C(Nc1cccc(Cl)c1)Nc1ccc2c(c1)OCCO2 | 11.2 µM (active)
Cc1ccc(-c2nc(-c3ccncc3)no2)c(C)c1 | 5.01 µM (active)
CC1(C)CCc2cc(S(=O)(=O)N3CCN(c4nc(-c5cccs5)nc5ccccc45)CC3)ccc2O1 | inactive
Cc1ccc(NC(=O)Nc2cccnc2)cc1 | 12.6 µM (active)
C=CCn1c(SCc2nnc(-c3ccccc3)o2)nnc1C(O)c1ccccc1 (stereo not given) | inactive
COc1cccc(CNC(=O)c2cc(=O)[nH]c3ccc(S(=O)(=O)N4CCCCC4)cc23)c1 | inactive
c1ccc(-c2ccc(OCCN3CCOCC3)cc2)cc1 | 11.2 µM (active)
O=C(NCCc1cccc(F)c1)C1CCCN(c2nc3ccccc3s2)C1 (stereo not given) | inactive
Cc1ccc(S(=O)(=O)N2CCN(c3nc(-n4cnc5ccccc54)nc4ccccc34)CC2)cc1 | inactive

SMILES | Potency
COc1ccc(NC(=O)CSc2nnc(-c3nnn(-c4ccc(F)cc4)c3C)o2)cc1 | inactive
COCC1CCCCN1C(=O)c1cc(COc2ccc(C)c(C)c2)on1 (stereo not given) | 11.2 µM (active)
S=C(NCc1ccco1)Nc1ccc2c(c1)OCCO2 | inactive
COc1ccc(-c2noc(CSc3nc4ccc(C)cc4[nH]3)n2)cc1 | inactive
CCc1cccc(NC(=O)Cn2nc(CC)n3c(cc4cc(C)ccc43)c2=O)c1 | inactive
CC1(C)C=Cc2c(ccc3c2OC[C@@H](c2ccc(O)cc2O)C3)O1 | 11.2 µM (active)
C/C(=C/c1ccccc1)C(=O)N1CCN(c2ccccc2)CC1 | inactive
Cc1ccc(C(=O)NNC2=Nc3cc([N+](=O)[O-])ccc3OC2)cc1 | inactive
Cc1cc2oc3ccc(NCCC4CCCN4C)cc3c(=O)c2cc1C (stereo not given) | inactive
COCc1cc(C)n(CC(=O)NCC2CCCO2)c(=O)c1C#N (stereo not given) | inactive
COc1ccc(Cl)cc1NC(=O)CSc1nc(-c2cccs2)cc(C(F)(F)F)n1 | inactive
CCCNC(=O)c1c(Cl)cnn1-c1ccc(C)cc1 | 10 µM (active)
O=C(c1cnn(-c2ccc(F)cc2)c1-n1cccc1)N1CCN(c2ccc(F)cc2)CC1 | inactive
O=C(CSc1ccccc1)Nc1ccc(NC(=O)c2ccco2)cc1 | 11.2 µM (active)
CC(C)c1ccc(OCC(O)CN2CCN(c3ccccn3)CC2)cc1 (stereo not given) | inactive
O=CN1CCN(C(=O)c2ccc3c(c2)OCO3)CC1 | inactive
Cc1ccccc1-c1nc(CS(=O)(=O)CC(=O)Nc2cc(Cl)cc(Cl)c2)c(C)o1 | inactive
CCC(=O)N1CCc2cc(CNC(=O)Nc3ccccc3Cl)ccc21 | inactive
CCOC(=O)c1oc2ccc(S(=O)(=O)n3nc(-c4ccccc4OC)cc3N)cc2c1C | inactive
CC(C)Oc1ccc(CNC(=O)C2CCN(c3nc4ccccc4n(C)c3=O)CC2)cc1 | inactive
Cc1cc2c(cc1C)C(c1cccc(OC(C)C)c1)CC(=O)N2 (stereo not given) | inactive
O=C(Cn1nc(CNc2ccc(Cl)cc2)[n+]2c1CCCCC2)c1ccc(Cl)cc1 | inactive
O=C(CS(=O)(=O)c1cccc2nsnc12)N1CCN(c2cccc(Cl)c2)CC1 | inactive
Cc1ccc(C)c(C(C)NC(=O)C2CCCO2)c1 (stereo not given) | inactive
